From PubChem BioAssay AID485364 (National Center for Advancing Translational Sciences (NCATS), 2010) come the findings set out here.

SMILES strings stand for the structures. Among all 360,000 compounds or so, about 11,000 (3.1%) were called active. Another 4% or so got no clear call; they are omitted. This is one part of a sample in which actives are shown more often than they occur. Unmarked numbers belong to inactive results. Calls follow the shape of the dose curve; as a rule, active = well fitted inhibition curve with a large enough effect; inconclusive = small, poorly fitted or top-dose-only effect; inactive = no such curve, though single readings can be large or run the other way.
% is scaled to controls: 0 for no effect and ±100 for the full control effect; potency is read from the fitted curve at half-maximal effect.

The test addresses Schistosoma mansoni thioredoxin glutathione reductase (TGR) (UniProt Q962Y6). Description: qHTS Assay for the Inhibitors of Schistosoma Mansoni Peroxiredoxins. Also: nearly all actives have a fitted effect of over 60% in size. As to conditions: purified TGR, DTNB reduction, TNB absorbance 405 nm; series mostly up to 114 µM; activity change, negative = inhibition: at the top concentration. An excerpt: Schistosomiasis is a major neglected tropical disease that currently affects over 200 million. It is caused by different species of flatworms, such as Schistosoma mansoni. Over the last century, drugs to treat the disease have evolved from potassium antimonyl tartrate, artemisinin, oxamniquine, to praziquantel, with praziquantel remaining the universally-used single drug of choice over the past three decades. However, transmission rates have changed little with praziquantel, and there is evidence for the development of drug resistant parasites. Because there is currently no suitable alternative therapy available, there is an urgent need to identify new targets and drugs for schistosomiasis treatment. Thioredoxin glutathione reductase (TGR), one uniquely positioned S. mansoni enzyme, has been identified as a major component of the worms' distinct and compressed antioxidant "firewall". TGR is a multifunctional enzyme that catalyzes the interconversion between reduced and oxidized forms of both glutathione (GSH) and thioredoxins, thus making it an attractive new antiparasitic target. Recently, a quantitative high-throughput screen of the NIH Molecular Libraries Small Molecule Repository (MLSMR, ~71K at the time of the screen in 2007) was performed using an assay that targeted both TGR and peroxiredoxin2 (Prx2, an H2O2-reducing enzymatic component of the S. mansoni redox "firewall") by following the decrease of NADPH fluorescence. […] Additional mechanistic link between exogenous NO donation and parasitic injury for the oxadiazole-2-oxide class of compounds was also expanded and better defined. Although the screen addressed both TGR and Prx2, the assay required post-screen target deconvolution for further characterization of the actives. In addition, the fluorescence assay was also subject to fluorescence interference from compound library members. We have developed a 1536-well-based kinetic HTS assay to address TGR alone. The assay followed the reduction of 5, 5'-dithiobis (2-nitrobenzoic acid) (DTNB) (Ellman's reagent) by NADPH and measured the increase in absorbance at 412 nm of the reaction product, TNB. […] This assay format can be used to screen the current MLSMR collection (with >300K compounds available) to find novel TGR inhibitors. Furoxan is a good choice to serve as a positive control in the primary HTS assay.
Three microliters of reagents (100 uM NADPH and 20 nM TGR or 100 uM NADPH as no-enzyme control) were dispensed into 1,536-well black clear-bottomed plates. Compounds (23 nL) were transferred via Kalypsys pin tool equipped with 1536-pin array (10 nL slotted pins, V&P Scientific, San Diego, CA). The plates were then be incubated for 15 min at room temperature, and 1 uL aliquot of 500 uM NADPH were added, immediately followed by a 1 uL aliquot of 15 mM DTNB to start the reaction. The plate was transferred to a ViewLux high-throughput CCD imager (Perkin-Elmer, Wellesley, MA) where kinetic measurements of the TNB absorbance were acquired using a 405 excitation filter. Throughout the screen, reagent bottles and all liquid lines were made light-tight to minimize reagent degradation. All screening operations were performed on a fully integrated robotic system (Kalypsys, San Diego, CA) containing one RX-130 and two RX-90 anthropomorphic robotic arms (Staubli, Duncan, SC). Library plates were screened starting from the lowest and proceeding to the highest concentration, and a "double-dipping" step of the highest concentration was required to access higher concentrations of compounds. Vehicle-only plates, with DMSO being pin-transferred to the entire column 5-48 compound area, were inserted uniformly at the beginning and the end of each library in order to monitor for and record any shifts in the background, which can be affected by reagent dispensers or loss in enzyme activity overtime. […]
For orientation: qHTS replaces the single test concentration by a dilution series.
As for `COc1ccccc1NC(=O)Cn1cnc2ccc(S(=O)(=O)N3CCC(C)CC3)cc2c1=O`, the “activity change, negative = inhibition” value was -3.41%.

For `CCOC(=O)C1CCCN(CC(=O)Nc2cc(C)c3c(=O)oc4ccccc4c3n2)C1` (centres undefined), the “activity change, negative = inhibition” value is 3.8%.

On to `Cc1c(NC(=O)/C=C/C(=O)O)cccc1[N+](=O)[O-]`, for which the Potency is 50.1 µM (active).

Regarding `Clc1ccc(CSc2nnc3c(n2)[nH]c2ccccc23)cc1`, the “activity change, negative = inhibition” value is 10.3%.

Take `O=C(C1COc2ccccc2O1)N(Cc1cccnc1)c1nc2c(F)cc(F)cc2s1` (centres undefined): the “activity change, negative = inhibition” value is -3.03%.

Consider `Cc1nc2ccccc2c(=O)n1-c1ccc(Cl)cc1Cl`, for which the “activity change, negative = inhibition” value was -34.9%.

Regarding `Cc1cccc(NC(=O)COC(=O)CCc2ccccc2)c1C`, the “activity change, negative = inhibition” value was -1.65%.

For the molecule `CCOc1ccccc1NC(=O)CCc1nnc2ccc(NCc3ccco3)nn12`, the “activity change, negative = inhibition” value was -19.5%.

As for `O=C(CCS(=O)(=O)c1ccc2c(c1)NC(=O)CO2)Nc1cccc(C(F)(F)F)c1`, the “activity change, negative = inhibition” value is -1.11%.

In the case of `CC(=O)c1ccc(N2CCN(C3C(=O)c4ccccc4N3C(C)=O)CC2)cc1` (centres undefined), the “activity change, negative = inhibition” value was -15.5%.

Take `COc1ccc(-c2cn3c(C)c(C(=O)Nc4cc(C)cc(C)c4)sc3n2)cc1`: the “activity change, negative = inhibition” value was -0.43%.

As to `CC(=O)Nc1ccc(N2C(=O)CC(Sc3nccc(C)n3)C2=O)cc1` (centres undefined), the “activity change, negative = inhibition” value was -33.9%.

Turning to `COc1ccc(C(=O)COC(=O)CCCC(=O)Nc2cc(C(F)(F)F)ccc2Cl)cc1`, the “activity change, negative = inhibition” value was -11.9%.

On to `COc1ccc(C2CC(c3cccs3)=NN2C(=O)CSc2nncs2)cc1OC` (centres undefined), for which the “activity change, negative = inhibition” value is -11.3%.

In the case of `CCOC(=O)c1scc(-c2ccccc2)c1S(=O)(=O)Nc1ccccc1F`, the “activity change, negative = inhibition” value is -1.54%.

Take `N#Cc1c(N)n(CCOC(=O)c2ccc(Cl)cc2)c2nc3ccccc3nc12`: the “activity change, negative = inhibition” value was 3.75%.

Turning to `CCCCn1c(SCc2ncc(-c3ccccc3)o2)nc2cc(S(N)(=O)=O)ccc21`, the Potency was 20 µM (active).

On to `O=C(O)CCCC(=O)N1N=C(c2ccco2)CC1c1ccco1` (centres undefined), for which the “activity change, negative = inhibition” value was -32.6%.

For the molecule `COc1ccccc1C(=O)NCCC(=O)NN1C(=O)NC2(CCCCC2)C1=O`, the “activity change, negative = inhibition” value is 4.64%.

For the molecule `COc1cccc(N2C(=O)CC(N3CCN(S(=O)(=O)c4ccccc4)CC3)C2=O)c1` (centres undefined), the Potency was 39.8 µM (active).

On to `O=C(Cc1ccc(-c2ccccc2)cc1)NC(c1ccccc1)c1ccccc1`, for which the “activity change, negative = inhibition” value is 3.82%.

With `Cc1ccc(CNC(=O)CCc2c(C)nn(-c3ccc(N4CCCC4)nn3)c2C)cc1`, the “activity change, negative = inhibition” value was 2.15%.

Consider `COc1ccc2c(Cl)c(C(=O)NCc3ccco3)sc2c1`, for which the “activity change, negative = inhibition” value was -22.5%.

Consider `COc1ccc(N2CCN(C3CC(=O)N(c4ccc5c(c4)OCCO5)C3=O)CC2)cc1` (centres undefined), for which the “activity change, negative = inhibition” value was 15.7%.

Consider `COc1ccc(NC(=O)COc2ccc(C(=O)OCC(=O)N(C)C3CCS(=O)(=O)C3)cc2OC)cc1` (centres undefined), for which the “activity change, negative = inhibition” value is -3.82%.

As for `Cc1cc(C(=O)Nc2cccc(C(F)(F)F)c2)c2c(C)nn(-c3cccc(F)c3)c2n1`, the “activity change, negative = inhibition” value was 2.25%.

Turning to `COCCNC(=O)c1ccc2c(c1)N(Cc1cccc(Cl)c1)C(=O)c1ccccc1S2(=O)=O`, the “activity change, negative = inhibition” value is 6.01%.

With `COc1cc(OC)cc(-c2nc3nc(C)c(CCC(=O)Nc4ccccc4)c(C)n3n2)c1`, the “activity change, negative = inhibition” value was -3.65%.

With `CC(C)OCCCNC(=O)CNC(=O)c1cccs1`, the “activity change, negative = inhibition” value was 1%.

On to `CC1=Nc2cc(C(=O)N3CCC(C)CC3)ccc2Sc2ccc(Cl)cc21`, for which the “activity change, negative = inhibition” value is 12.6%.

For `Cc1nnc(NC(=O)/C=C/c2ccco2)s1`, the Potency is 22.4 µM (active).

`O=C(COc1ccc(Cl)cc1)N(Cc1ccco1)Cc1ccco1`: the “activity change, negative = inhibition” value is -16%.

Take `CCCCN(CC)C(=O)c1ccc2c(c1)OCO2`: the “activity change, negative = inhibition” value was 24.1%.

On to `O=C(COC(=O)c1cccs1)NCc1cccs1`, for which the “activity change, negative = inhibition” value is 0.591%.

Turning to `Cc1ccc(S(=O)(=O)Cn2nnnc2CN2CCN(Cc3ccc4c(c3)OCO4)CC2)cc1`, the “activity change, negative = inhibition” value is 5.87%.

`CN(Cc1ccccn1)Cc1nc(-c2ccc(Cl)cc2)no1`: the Potency is 28.2 µM (active).

On to `CN(C)S(=O)(=O)c1ccc(C(=O)N(Cc2cccnc2)c2nc3c(F)cc(F)cc3s2)cc1`, for which the “activity change, negative = inhibition” value is 0.57%.

`CC1CCCN(CC(O)COCc2ccccc2)C1` (centres undefined): the “activity change, negative = inhibition” value is 1.25%.

For the molecule `COc1ccc(N2CCN(S(=O)(=O)c3ccc(-c4coc(C)n4)cc3)CC2)cc1`, the “activity change, negative = inhibition” value is -15.6%.

As to `CCOC(=O)c1c(NC(=O)CCl)sc(C(=O)N(CC)CC)c1C`, the Potency is 35.5 µM (active).

In the case of `COc1ccc(OC)c(NC(=S)N2CCc3ccccc3C2)c1`, the “activity change, negative = inhibition” value is 9.21%.

Regarding `Cc1nn(C)c2c1c(C(F)(F)F)cc(=O)n2C(C)C(=O)NCc1ccc(Cl)cc1` (centres undefined), the “activity change, negative = inhibition” value is -2.62%.

In the case of `Cc1c(Cl)cnc(NC(=O)COC(=O)c2ccc(S(=O)(=O)NCc3ccco3)cc2)c1Cl`, the Potency is 28.2 µM (active).

With `Cc1ccc(C2Nc3cccc4cccc(c34)N2)cc1`, the Potency was 17.8 µM (active).

As for `Cc1n[nH]c(=O)c2c(NC(=O)CSc3cc(Cl)ccc3Cl)oc(C)c12`, the “activity change, negative = inhibition” value is 2.22%.

For the molecule `COc1ccc(-c2cc(C(F)(F)F)nc(S(C)(=O)=O)n2)cc1OC`, the Potency is 31.6 µM (active).

In the case of `O=C(O)c1ccc2c(c1)N(Cc1ccc(F)cc1)C(=O)c1ccccc1S2=O` (centres undefined), the “activity change, negative = inhibition” value is 6%.

In the case of `CCCCN=C1N/C(=C\c2ccco2)C(=O)N1c1ccccc1`, the Potency was 20 µM (active).

`CC(=O)Oc1cccc(N2C(=O)CC(Nc3ccc(N4CCOCC4)cc3)C2=O)c1` (centres undefined): the Potency is 22.4 µM (active).
